Data as given in PubChem BioAssay (NCATS).
Records with an inconclusive call do not appear. Active and inactive are the calls of the source. Unless noted, calls come from the whole dose curve; as a rule, active = well fitted curve in the direction sought with a large enough effect; inconclusive = small, poorly fitted or top-dose-only effect, or another doubt; inactive = no such curve, though single readings can be large; an effect the other way counts as inactive or inconclusive.

Legend:
[1] = Cell Viability - BJ (AID 421; calls by dose curve;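 note: potency is the fitted concentration of half-maximal effect; cells exposed to compound for 40 hours at 37 °C before readout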); details: BJ fibroblast viability, qHTS
In short: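 Luminescent ATP signal (CellTiter-Glo, 20 min at room temperature) served as the read-out of viable BJ cells after 40 hours of compound treatment. Responses were scaled between DMSO and 100 uM tamoxifen, and AC50 values were obtained by Hill modeling.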

[2] = Cell Viability - Jurkat (AID 426;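 active = dose-dependent loss of cell ATP signal giving a full or clear fitted curve, ranked by lower potency value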;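 note: potency is the fitted concentration of half-maximal effect; cells exposed to compound for 40 hours at 37 °C before ATP read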); details: qHTS
In short: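 Cytotoxicity was scored as loss of cellular ATP, measured by luciferase-based luminescence, in Jurkat clone E6-1 cells after 40 h compound treatment; tamoxifen and doxorubicin served as positive controls.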

[3] = Cell Viability - Hek293 (AID 427;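 active = compounds whose dose-response curve shows a full or clear partial loss of cell viability, called from curve shape rather than a numeric limit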;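 note: potency is the fitted concentration of half-maximal effect; cells exposed to compound for 40 hours at 37 °C before reading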); details: qHTS
In short: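 Luminescent ATP read-out (CellTiter-Glo, 20 min RT) after 40 hr compound exposure at 37 °C in complete medium. Signal normalized to DMSO (basal) and 100 uM tamoxifen (100% inhibition); concentration-response fitted with the standard Hill equation to give AC50.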

[4] = Cell Viability - HepG2 (AID 433; calls by dose curve;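 note: potency is the fitted concentration of half-maximal effect; potency for ATP loss meaning cytotoxicity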); details: qHTS
In short: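 ATP luminescence (CellTiter-Glo) after 40 h compound exposure, 37 °C, HepG2, 1500 cells/well, complete medium. Normalized: DMSO = basal, 100 uM tamoxifen = 100% inhibition. AC50 via standard Hill equation.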

[5] = Cell Viability - MRC5 (AID 434; calls by dose curve;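 note: potency is the fitted concentration of half-maximal effect; cells exposed to compound for 40 hours at 37 °C; potency reflects cytotoxicity seen as loss of intracellular ATP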); details: MRC5 lung fibroblast viability, qHTS
In short: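 ATP luminescence read-out (CellTiter-Glo, 20 min RT) after 40 hr, 37 °C compound exposure of 1500 MRC5 cells/well. Data normalized to DMSO (basal) and 100 uM tamoxifen (100% inhibition); AC50 from standard Hill equation.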

[6] = Cell Viability - SK-N-SH (AID 435; calls by dose curve; note: potency is the fitted concentration of half-maximal effect); details: SK-N-SH neuroblastoma cell viability qHTS
In short: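 CellTiter-Glo ATP luminescence, 20 min RT read; cells pre-plated 5 hr, compound 40 hr at 37 °C, 1500 cells/well, complete medium. Normalized DMSO = 0, 100 uM tamoxifen = 100% inhibition; Hill-fit AC50.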

[7] = biological target: Mitogen-activated protein kinase 10 (Mus musculus) (UniProt Q61831); test: JNK3 AlphaScreen Assay (AID 530; active = well fitted curve in either direction with a large enough effect, not every such curve was filed as active;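 note: kinase came from lysate of stimulated human HepG2 cells; signal reports phosphorylation of biotinylated GST-cJun 1-79 at Ser73 with 10 µM ATP; % is set by controls: 0 for no effect and ±100 for the full control effect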); details: JNK3 lysate, c-Jun phosphorylation; series mostly up to 57.1 µM
In short: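 HepG2 lysate (IL-1b/TNFa pre-activated) + biotin-GST-cJun 1-79 + anti-pSer73 cJun; cpd titration, 15 min RT; ATP 10 uM start; Tris pH 7.6, MgCl2, DTT, vanadate; beads in EDTA buffer; AlphaScreen.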

[8] = Cell Viability - N2a (AID 540); details: N2a mouse neuroblastoma cell viability; activity change, negative = cytotoxicity: at 92.2 µM (top of the series);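 note: plate controls were DMSO alone for no effect and tamoxifen control for full effect; nearly all actives have a fitted effect of over 45% in size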
In short: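 In this qHTS cytotoxicity screen, ATP-dependent luciferase luminescence reports viable N2a cells after a 40 hr compound exposure in complete culture medium. Potencies are AC50 values from standard Hill equation fits.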

[9] = Cell Viability - NIH 3T3 (AID 541); details: NIH 3T3 cell viability, qHTS; activity change, negative = cytotoxicity: at 92.2 µM (top of the series);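 note: plate controls were DMSO alone for no effect and tamoxifen positive control for full effect; nearly all actives have a fitted effect of over 25% in size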
In short: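 In this cytotoxicity screen, acute toxicity is scored as an ATP drop measured by CellTiter-Glo in NIH 3T3 fibroblasts following a 40 hr, 37 °C incubation with compound.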

[10] = Cell Viability - HUV-EC-C (AID 542); details: HUV-EC-C endothelial cell viability, qHTS; series mostly up to 92.2 µM; note: % is set by controls: 0 for no effect and ±100 for the full control effect; nearly all actives have a fitted effect of over 35% in size
In short: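 Concentration-dependent ATP loss in HUV-EC-C cells is the measure. Exposure lasts 40 hr at 37 °C; luminescence follows CellTiter-Glo addition, and Hill fits give AC50.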

[11] = Cell Viability - H-4-II-E (AID 543); details: H-4-II-E rat hepatoma viability; series mostly up to 92.2 µM; note: % is set by controls: 0 for no effect and ±100 for the full control effect; nearly all actives have a fitted effect of over 35% in size
In short: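 AC50 from Hill-modelled qHTS concentration-response curves. H-4-II-E rat hepatoma cells in complete medium, 40 hr exposure at 37 °C, viability by CellTiter-Glo ATP luminescence.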

[12] = Cell Viability - SH-SY5Y (AID 544); details: SH-SY5Y neuroblastoma cell viability; viability change, negative = cytotoxic: at 92.2 µM (top of the series); note: nearly all actives have a fitted effect of over 55% in size
In short: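 Quantitative HTS in SH-SY5Y neuroblastoma cells, 40 hr treatment at 37 °C, ATP content by luciferase luminescence; AC50 from Hill fits.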

[13] = Cell Viability - Renal Proximal Tubule (AID 545); details: renal proximal tubule cells viability, primary cells of rat origin; series mostly up to 91.7 µM; note: nearly all actives have a fitted effect of over 40% in size
In short: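 Rat kidney proximal tubule cells, freshly isolated; 1000 cells/well, 5 hr settle, compound 40 hr 37 °C. CellTiter-Glo 20 min RT, luminescence read. AC50 by standard Hill fit.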

[14] = Cell Viability - Mesenchymal (AID 546); details: mesenchymal cells viability, qHTS; series mostly up to 91.7 µM;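 note: cells exposed to compound for 40 hours before reading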
In short: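 Human renal mesenchymal cells (glomerulus-derived), 1000 cells/well, 5 hr 37 °C pre-incubation; compound 40 hr, 37 °C; CellTiter-Glo, 20 min RT; luminescence; AC50 via Hill equation.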

[15] = Cellular Toxicity (caspase-3) HepG2 (AID 654); details: HepG2 caspase-3 activation, luminescence; series mostly up to 92.2 µM;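 note: cells exposed to compound for 16 hours before reading; 0% = DMSO alone and 100% = caspase signal from 100 µM tamoxifen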
In short: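 Concentration-response AC50 values reflect caspase-3/7 induction in HepG2 cells after 16 hours of compound exposure, quantified by luminescence from liberated aminoluciferin and referenced to 100 uM tamoxifen as full stimulation.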

[16] = Cellular Toxicity (caspase-3) Jurkat (AID 655); details: Jurkat caspase-3 activation, luminescence; caspase-3 activation: at 92.2 µM (top of the series), DMSO = 0%, tamoxifen = 100%;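 note: cells exposed to compound for 16 h at 37 °C before reading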
In short: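 Luminescent caspase-3/7 readout (aminoluciferin substrate cleavage) in human T-cell leukemia Jurkat cells after 16 hr compound exposure. Concentration-response normalized to DMSO and 100 uM tamoxifen; AC50 by standard Hill equation.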

[17] = Cellular Toxicity (caspase-3) HUV-EC-C (AID 656); details: HUV-EC-C cells, caspase-3 activation (apoptosis), vehicle = 0, 100 µM tamoxifen = 100%; series mostly up to 92.2 µM
In short: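 Luminescent caspase-3/7 activation (aminoluciferin substrate cleavage) in HUV-EC-C cells after 16 hr compound exposure, 37°C. Signal normalized to DMSO basal and 100 uM tamoxifen as 100%; AC50 from concentration-response fitted with the Hill equation.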

[18] = Cellular Toxicity (caspase-3) SHSY5Y (AID 657); details: SH-SY5Y caspase-3 activation, DMSO zero, 10 µM staurosporine = 100%; series mostly up to 91.7 µM;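 note: cells exposed to compound for 16 hours at 37 °C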
In short: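 Luminescent caspase-3/7 readout (aminoluciferin release) in SH-SY5Y cells after 16 h compound exposure in complete medium. Activity scaled between DMSO basal and 10 uM staurosporine as 100%; concentration-response fitted to Hill equation for AC50.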

[19] = Cellular Toxicity (caspase-3) BJ (AID 658); details: BJ fibroblasts, luminescence, normalized: DMSO 0%, staurosporine 100%; series mostly up to 91.7 µM
In short: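 qHTS, BJ fibroblasts, 1000 cells/well; 5 hr preincubation, 16 hr compound, 37 °C; Caspase-Glo 3/7 reagent, 1 hr RT; luminescence. DMSO = 0%, 10 uM staurosporine = 100%. Hill-equation AC50.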

[20] = Cellular Toxicity (caspase-3) MRC-5 (AID 659); details: MRC-5 cells, luminescence, normalized: DMSO 0%, 10 µM staurosporine 100%; series mostly up to 91.7 µM;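 note: cells exposed to compound for 16 h at 37 °C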
In short: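 MRC-5 fibroblasts, 1500/well; 16 h cpd, 37 °C; Caspase-Glo 3/7, 1 h RT; lumi read. Norm: DMSO = 0%, 10 uM staurosporine = 100%. Hill-fit AC50 from qHTS conc-response.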

O=C(Cl)c1cccc([N+](=O)[O-])c1
inactive: Potency [1] > 92 µM | Potency [2] > 92 µM | Potency [3] > 92 µM | Potency [4] > 92 µM | Potency [5] > 92 µM | Potency [6] > 92 µM | outcome [7] | activity change, negative = cytotoxicity [8] 5.21% | Potency [9] | Potency [10] | Potency [11] | Potency [12] | Potency [13] | Potency [14] | Potency [15] | caspase-3 activation [16] 2.23% | outcome [17] | outcome [18] | outcome [19] | outcome [20]

C=C(C)C(N)=O
inactive: Potency [1] > 92 µM | Potency [2] > 92 µM | Potency [3] > 92 µM | Potency [4] > 92 µM | Potency [5] > 92 µM | Potency [6] > 92 µM | outcome [7] | activity change, negative = cytotoxicity [8] -7.09% | Potency [9] | Potency [10] | Potency [11] | Potency [12] | Potency [13] | Potency [14] | Potency [15] | caspase-3 activation [16] -0.182% | outcome [17] | outcome [18] | outcome [19]

COc1ccc(OC)cc1
inactive: Potency [1] > 92 µM | Potency [2] > 92 µM | Potency [3] > 92 µM | Potency [4] > 92 µM | Potency [5] > 92 µM | Potency [6] > 92 µM | outcome [7] | activity change, negative = cytotoxicity [8] 0.243% | Potency [9] | Potency [10] | Potency [11] | Potency [12] | Potency [13] | Potency [14] | Potency [15] | caspase-3 activation [16] 0.323% | outcome [17] | outcome [18] | outcome [19] | outcome [20]

CC(=O)c1cc(C)oc1C
inactive: Potency [1] > 92 µM | Potency [2] > 92 µM | Potency [3] > 92 µM | Potency [4] > 92 µM | Potency [5] > 92 µM | Potency [6] > 92 µM | outcome [7] | activity change, negative = cytotoxicity [8] -1.61% | Potency [9] | Potency [10] | Potency [11] | Potency [12] | Potency [13] | Potency [14] | Potency [15] | caspase-3 activation [16] 0.691% | outcome [17] | outcome [18] | outcome [19] | outcome [20]

C/C=C(/C)C#N
inactive: Potency [1] > 92 µM | Potency [2] > 92 µM | Potency [3] > 92 µM | Potency [4] > 92 µM | Potency [5] > 92 µM | Potency [6] > 92 µM | outcome [7] | activity change, negative = cytotoxicity [8] -3.64% | Potency [9] | Potency [10] | Potency [11] | Potency [12] | Potency [13] | Potency [14] | Potency [15] | caspase-3 activation [16] 1.22% | outcome [17] | outcome [18] | outcome [19] | outcome [20]

C=CCCCC
inactive: Potency [1] > 92 µM | Potency [2] > 92 µM | Potency [3] > 92 µM | Potency [4] > 92 µM | Potency [5] > 92 µM | Potency [6] > 92 µM | outcome [7] | activity change, negative = cytotoxicity [8] 6.23% | Potency [9] | Potency [10] | Potency [11] | Potency [12] | Potency [13] | Potency [14] | Potency [15] | caspase-3 activation [16] 0.169% | outcome [17] | outcome [18] | outcome [19]

Cc1cscn1
inactive: Potency [1] > 92 µM | Potency [2] > 92 µM | Potency [3] > 92 µM | Potency [4] > 92 µM | Potency [5] > 92 µM | Potency [6] > 92 µM | outcome [7] | activity change, negative = cytotoxicity [8] 6.1% | Potency [9] | Potency [10] | Potency [11] | Potency [12] | Potency [13] | Potency [14] | Potency [15] | caspase-3 activation [16] 2.2% | outcome [17] | outcome [18] | outcome [19] | outcome [20]

C=CCCCCCCC=C
inactive: Potency [1] > 92 µM | Potency [2] > 92 µM | Potency [3] > 92 µM | Potency [4] > 92 µM | Potency [5] > 92 µM | Potency [6] > 92 µM | outcome [7] | activity change, negative = cytotoxicity [8] -4.21% | Potency [9] | Potency [10] | Potency [11] | Potency [12] | Potency [13] | Potency [14] | Potency [15] | caspase-3 activation [16] 2.57% | outcome [17] | outcome [18] | outcome [19] | outcome [20]

CC(=O)CC(C)C
inactive: Potency [1] > 92 µM | Potency [2] > 92 µM | Potency [3] > 92 µM | Potency [4] > 92 µM | Potency [5] > 92 µM | Potency [6] > 92 µM | outcome [7] | activity change, negative = cytotoxicity [8] -14.8% | Potency [9] | Potency [10] | Potency [11] | Potency [12] | Potency [13] | Potency [14] | Potency [15] | caspase-3 activation [16] -2.68% | outcome [17] | outcome [18] | outcome [19] | outcome [20]

CC(C)CO
inactive: Potency [1] > 92 µM | Potency [2] > 92 µM | Potency [3] > 92 µM | Potency [4] > 92 µM | Potency [5] > 92 µM | Potency [6] > 92 µM | outcome [7] | activity change, negative = cytotoxicity [8] 3.29% | Potency [9] | Potency [10] | Potency [11] | Potency [12] | Potency [13] | Potency [14] | Potency [15] | caspase-3 activation [16] -0.38% | outcome [17] | outcome [18] | outcome [19] | outcome [20]

Nc1ccc(F)cc1F
inactive: Potency [1] > 92 µM | Potency [2] > 92 µM | Potency [3] > 92 µM | Potency [4] > 92 µM | Potency [5] > 92 µM | Potency [6] > 92 µM | outcome [7] | activity change, negative = cytotoxicity [8] -8.92% | Potency [9] | Potency [10] | Potency [11] | Potency [12] | Potency [13] | Potency [14] | Potency [15] | caspase-3 activation [16] 1.31% | outcome [17] | outcome [18] | outcome [19] | outcome [20]
